Compound activity (PubChem)
esBAF inh = inhibitors of esBAF chromatin remodeling in mouse ES cells; hit rate 2% among 350,000; Bmi1-luciferase knock-in reporter, 24 h; 100% = twice the neutral-well signal; reporter increase, % at 12.5 µM; in the data active = activation above about 40%; inconclusive = no clear call, values can overlap the other calls;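 also: 0% = median of the plate's neutral control wells and 100% = double that signal; a rise in the Bmi1 reporter signal indicates esBAF inhibition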
C2C12 statin = protects C2C12 myotubes from simvastatin toxicity. ATP luminescence, 48 h; scaled: DMSO 0, geranylgeraniol control 100. hit rate 0.78% among 330,000. rescue of ATP level, % at 7.49 µM;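 active = mean ATP rescue above about 67%, or every replicate alone reaching that limit, limit read from the data, passing the limit was not always enough; inconclusive = no clear call, values can overlap the other calls; inactive = mean under the limit and some replicate under it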;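 also: myotubes were challenged with 10 µM simvastatin during compound exposure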
Wnt act = activates Wnt/beta-catenin signaling in a reporter cell assay | activator, plate reader | hit rate 1.2% among 300,000 | activation, % at 9.35 µM; in the data active = activation above about 30%, passing the limit was not always enough; inconclusive = no clear call, values can overlap the other calls;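 also: 0% = neutral control wells and 100% = positive control wells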
MITF act = increases MITF-driven TRPM1 promoter luciferase signal; SK-MEL-5 TRPM1-promoter luciferase, 24 h; % of positive control, neutral wells = 0; activation, % at 12.5 µM; hit rate 0.75% among 300,000; AID 588334;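 active = mean activation of at least 80% with every replicate also reaching 80%; inconclusive = mean reaches 80% but some replicate falls short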;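 also: 0% = neutral control wells and 100% = parthenolide positive control wells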
Rtt109 HAT inh = inhibitors of Candida albicans Rtt109/Vps75 histone acetyltransferase; Q5AAJ8; purified Rtt109/Vps75, ThioGlo CoA-SH fluorescence, 4 h; inhibition, % at 34.9 µM; hit rate 0.16% among 330,000; AID 540336;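 active = inhibition of at least 50% in every replicate; inconclusive = best replicate reaches 50% inhibition but some replicates fall short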
Target sequence (Q5AAJ8 whole entry, looked up): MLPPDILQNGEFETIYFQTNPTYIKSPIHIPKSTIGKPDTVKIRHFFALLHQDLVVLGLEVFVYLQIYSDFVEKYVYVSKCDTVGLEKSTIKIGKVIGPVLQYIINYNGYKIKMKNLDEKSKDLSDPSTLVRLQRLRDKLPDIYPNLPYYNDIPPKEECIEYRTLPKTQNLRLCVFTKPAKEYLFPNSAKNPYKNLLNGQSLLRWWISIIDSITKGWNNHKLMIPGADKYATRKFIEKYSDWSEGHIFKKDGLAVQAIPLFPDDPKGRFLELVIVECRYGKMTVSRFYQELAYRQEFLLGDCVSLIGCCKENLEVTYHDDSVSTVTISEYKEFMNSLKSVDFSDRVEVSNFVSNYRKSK
* = called active by the depositor. A selection: hits, their analogues and other compounds. The true share with any hit is near 3.1%.

For CO[C@H]1CN(C)C(=O)c2cc(NS(C)(=O)=O)ccc2OC[C@H](C)N(CC2CCCCC2)C[C@H]1C the results were esBAF inh 5 and C2C12 statin 2.
CCOC(=O)Cc1cnc(NC(=O)c2ccccc2)s1 was read as esBAF inh 51*, C2C12 statin -4, Wnt act -1 and MITF act 48.
For CCCNC(=O)[C@H]1[C@H](CO)[C@H]2Cn3c(ccc(-c4ccc(F)cc4)c3=O)[C@H]2N1CCC the results were esBAF inh 0 and C2C12 statin 12.
`COc1ccc(-c2oc3ccccc3c2C(=O)OCc2ccccc2)cc1` gave esBAF inh 27, C2C12 statin 12, Wnt act 15, MITF act 21 and Rtt109 HAT inh 0.
For N#Cc1c(Nc2ccccc2)s[nH]c1=O the results were Wnt act 0 and Rtt109 HAT inh 111*.
`Cc1ccc2c(c1)Sc1ccccc1CC2=O` gave esBAF inh 61*, C2C12 statin 83*, Wnt act -6, MITF act -2 and Rtt109 HAT inh 2.
O=c1c2[nH]c3ccccc3c2ncn1C1CCCCC1 was read as esBAF inh 62*, C2C12 statin -2 and Rtt109 HAT inh -17.
Screening N#C/C(=C\c1ccc(OC(=O)c2ccc(Br)s2)cc1)c1nc2ccccc2[nH]1 returned MITF act 63 and Rtt109 HAT inh 8.
For N/C(=N\OC(=O)COc1ccccc1)c1ccccn1 the results were esBAF inh 49*, C2C12 statin 1, Wnt act 48*, MITF act 49 and Rtt109 HAT inh 0.
Screening Cc1ccc(NC(=O)c2onc(C)c2Cl)cc1 returned esBAF inh 2, C2C12 statin -14, Wnt act 1, MITF act 23 and Rtt109 HAT inh -3.
Cc1ccc2nc(-c3ccc(NS(=O)(=O)c4ccc(F)c(F)c4)cc3)sc2c1 was read as Wnt act 38*, MITF act 58 and Rtt109 HAT inh -8.
For CCCOc1ccc(CSc2nc3ccccc3[nH]2)cc1 the results were esBAF inh -1, C2C12 statin -8, MITF act 30 and Rtt109 HAT inh 3.
`C[C@@H]1CN([C@@H](C)CO)C(=O)CCCn2nncc2CO[C@@H]1CN(C)C` gave esBAF inh 1 and C2C12 statin 1.
`COC(=O)c1sc(-c2ccc(Cl)cc2)cc1NC(=O)c1ccccc1C(=O)O` gave Wnt act 19 and Rtt109 HAT inh 3.
For O=C(C1CC1)N1CCc2cc(S(=O)(=O)N3CCN(c4ccccc4)CC3)ccc21 the results were esBAF inh -7, C2C12 statin 10, Wnt act -2, MITF act -8 and Rtt109 HAT inh -3.
C[C@@H]1CCCCO[C@@H](CN(C)C(=O)CCC(F)(F)F)[C@@H](C)CN([C@@H](C)CO)C(=O)c2cc(NS(C)(=O)=O)ccc2O1 was read as esBAF inh -9 and C2C12 statin -2.
COc1ccc(NC(=O)Nc2ccc3oc(C)nc3c2)cc1 was read as Wnt act 40*, MITF act 44 and Rtt109 HAT inh 0.
Screening COc1ccc(NC(=O)N(C)C[C@@H]2Oc3c(NC(=O)Nc4ccc(C(F)(F)F)cc4)cccc3C(=O)N([C@H](C)CO)C[C@@H]2C)cc1 returned esBAF inh 5.
For O=C(CSc1ncn(-c2ccccc2)n1)c1cccs1 the results were esBAF inh 64*, C2C12 statin -8, Wnt act inconclusive, MITF act 90* and Rtt109 HAT inh -4.
Screening O=C(C1CCCO1)N1CCN(Cc2c(O)ccc3ccccc23)CC1 (stereo not given) returned Wnt act 11, MITF act -9 and Rtt109 HAT inh 142*.
For CO[C@@H]1CN(C)C(=O)c2ccc(NC(=O)C3CCC3)cc2OC[C@@H](C)N(Cc2ccncc2)C[C@@H]1C the results were esBAF inh -7 and C2C12 statin -10.
Screening Cc1nc(-c2ccc(NC(=O)c3ccccc3Br)cc2)cs1 returned Wnt act 65*, MITF act inconclusive and Rtt109 HAT inh -7.
Screening O=S(=O)(O/N=C1\CCCc2ccccc21)c1ccccc1 returned Wnt act 0, MITF act 11 and Rtt109 HAT inh 6.
`Cc1ccc(S(=O)(=O)N(C)C)cc1NC(=O)CCc1c[nH]c2ccccc12` gave Wnt act -8, MITF act 6 and Rtt109 HAT inh 3.
For CCn1c(C(=O)OC)cc2c1ccn2-c1ccc(F)cc1 the results were esBAF inh 71*, C2C12 statin -84, Wnt act 84*, MITF act 121* and Rtt109 HAT inh 1.
`O=C(O)c1ccc(/C=N/Nc2cccc(C(F)(F)F)c2)cc1` gave esBAF inh 88*, C2C12 statin -7, Wnt act 11, MITF act 111* and Rtt109 HAT inh 4.
`CCOc1ccc(-c2noc(-c3cccnc3)n2)cc1OC` gave esBAF inh -8, C2C12 statin -7, Wnt act 10, MITF act 51 and Rtt109 HAT inh 5.
`O=C(NC(=S)Nc1ccc(O)cc1)c1ccccc1Cl` gave esBAF inh inconclusive, C2C12 statin 11, Wnt act -2, MITF act 35 and Rtt109 HAT inh 6.
`COc1ccc(CCNC(=O)c2nonc2N)cc1` gave esBAF inh 48*, C2C12 statin -7, Wnt act 9 and Rtt109 HAT inh 5.
Screening CNC[C@H]1OCCCC[C@H](C)Oc2ccc(NS(=O)(=O)c3ccccc3)cc2C(=O)N([C@@H](C)CO)C[C@@H]1C returned esBAF inh -7 and C2C12 statin -52.
Screening O=C(CCS(=O)(=O)c1cccc2nsnc12)NC1CCCCC1 returned esBAF inh 3, C2C12 statin 5, MITF act 14 and Rtt109 HAT inh -2.
`COc1cccc(S(=O)(=O)N(C)C[C@@H]2Oc3cc(C4=CCCC4)ccc3S(=O)(=O)N([C@@H](C)CO)C[C@H]2C)c1` gave esBAF inh 2 and C2C12 statin -160.
Cn1c(N)c(C(=O)COC(=O)c2cc(S(=O)(=O)N3CCOCC3)ccc2F)c(=O)n(C)c1=O was read as esBAF inh 5, C2C12 statin 1, Wnt act 96*, MITF act -82 and Rtt109 HAT inh -3.
For Cc1ccc(NC(=O)N2CCCCCC2)cc1C the results were esBAF inh 52*, C2C12 statin -7, Wnt act 27, MITF act 36 and Rtt109 HAT inh 21.
For CCCNC(=O)C[C@H]1C[C@@H]2c3cc(NC(=O)Nc4ccccc4)ccc3O[C@@H]2[C@H](CO)O1 the results were esBAF inh 0 and C2C12 statin 2.
